Measurements from PubChem BioAssay (NCI).
Where “and” joins values, the source holds several entries; their conditions need not be identical. Equal values may be shown once. The panel holds about 83,000 compounds, 20% with a hit somewhere; the sample as a whole holds those more often.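 Testing used 96-well plates and a 48-hour single-concentration exposure. Example: -40 means 40% of the starting cells died.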 Unmarked numbers belong to inactive results. Calls of active or inactive are those of the source. Rule for the calls: active = growth percent below 10; inactive = the rest.

Assays:
Assay in all cases: NCI-60 one-dose screen, 48 h (100 = growth as untreated, 0 = no growth, -100 = all killed)
Conditions in all cases: 10 µM unless noted
NCI-H226 lung = tested on: NCI-H226 lung
NCI-H322M lung = tested on: NCI-H322M lung
NCI-H460 lung = tested on: NCI-H460 lung
HOP-92 NSCLC = tested on: HOP-92 NSCLC
NCI-H522 lung = tested on: NCI-H522 lung
A549/ATCC NSCLC = tested on: A549/ATCC NSCLC
786-0 renal = tested on: 786-0 renal
COLO 205 colon = tested on: COLO 205 colon
HOP-62 NSCLC = tested on: HOP-62 NSCLC

| SMILES | growth (NCI-H226 lung) | growth (NCI-H322M lung) | growth (NCI-H460 lung) | growth (HOP-92 NSCLC) | growth (NCI-H522 lung) | growth (A549/ATCC NSCLC) | growth (786-0 renal) | growth (COLO 205 colon) | growth (HOP-62 NSCLC) |
| --- | --- | --- | --- | --- | --- | --- | --- | --- | --- |
| COc1c(B(O)O)cc(F)cc1-c1nc2c(F)cc3[nH]ncc3c2c2c1CCCC2 | 4.1% (active) | 12.6% | 2.44% (active) | 17.2% | 5.36% (active) | 2.51% (active) | 29.2% | -16% (active) |  |
| O=C(Cn1c(/C=C/c2ccc([N+](=O)[O-])cc2)nc2ccccc2c1=O)Nc1ccccc1 | -0.971% (active) | 67.2% | 52.5% | 52.1% | 79.5% | 75.7% | 47.2% | 67.2% |  |
| O=C1/C(=C/C=C/c2ccco2)SC(=S)N1CC(=S)C1C=CS(=O)(=O)C1 (stereo not drawn) | 89.1% | 38.8% | 29.2% | 121% | 32.5% | 47.7% | 91.2% | 76% | 130% |
| CCCN(CCC)S(=O)(=O)c1ccc(C(=O)O)cc1.CCCN(CCC)S(=O)(=O)c1ccc(C(=O)O)cc1.[Cl][Pt+2][Cl].[NH2-].[NH2-] | 23.2% | 42.6% | 0.596% (active) | 5.16% (active) | -54.9% (active) | 33% | 14% | -57.7% (active) | 30.4% |
| CN1C(=O)/C(=C/c2ccco2)S/C1=N/c1nccs1 | 113% | 94.3% | 103% | 114% | 100% | 107% | 97.6% | 121% | 108% |
| CN(C)c1nc(NCCNS(=O)(=O)c2ccc(C(=O)/C=C/c3ccc(F)cc3)cc2)nc(N2CCOCC2)n1 | 74% | 84.4% | 78.5% | 77.8% | 28.7% | 7.37% (active) | -55.7% (active) | 35% | 76.2% |
| O=C1Nc2ccc(F)cc2/C1=C/C(=O)c1cc2ccccc2oc1=O | 86% | 104% | 104% | 94.7% | -7.22% (active) | 108% | 112% | 105% | 97.3% |
| CN(C)c1ccc(/C=C/c2n(Cc3ccc4ccccc4c3)c3ccccc3[n+]2Cc2ccc3ccccc3c2)cc1 | -65.2% (active) | -90% (active) | -75.9% (active) | -67.2% (active) | -69.1% (active) | -53.4% (active) | -72% (active) | -41.7% (active) | -63.3% (active) |
| C#CCN(C)CCCOc1ccc(N(C)C(=O)c2cc(C(C)C)c(O)cc2O)cc1Cl | 13.7% | 34.8% | -13.3% (active) | -23.9% (active) | 12.6% | 15.9% | 33.5% | 7.34% (active) | 34.6% |
| CC1(C)CC(=O)C2=C(C1)OC(N)=C(c1nc3ccccc3[nH]1)C2c1ccc(Cl)cc1 (stereo not drawn) | 65.7% and 123% | 51.3% and 101% | 57% and 112% | 54.8% and 119% | 55% and 111% | 64.6% and 115% | 62.1% and 102% | 78.8% and 121% | 87% and 116% |
| COc1cc2cc(C(=O)N3C[C@@H](CCl)c4c3cc(OC(=O)N(CCC(=O)N3CCN(C)CC3)C3CCCCC3)c3ccccc43)[nH]c2c(OC)c1OC | -11.1% (active) | -28.6% (active) | -73.1% (active) | -71% (active) | -82% (active) | -24.1% (active) | -96% (active) | -66.7% (active) | -55.7% (active) |
| CC[C@]12C=CCN3CC[C@]4(C(=C(C(=O)OC)C1)Nc1cc(OC)c([C@@H]5[C@H]6O[C@H]6[C@@]6(CC)CC(C(=O)OC)=C7Nc8cc(OC)ccc8[C@@]78CCN5[C@@H]68)cc14)[C@@H]32 | 72.3% | 86.2% | 29.9% | 62.1% | 64.8% | 70.1% | 44.6% | 57.7% | 74.1% |
| COc1ccccc1NC(=O)N/N=C/c1c[nH]c2ccccc12 | 19% | 49.4% | 14.1% | 47.7% | -37.1% (active) | 30.5% | 14.9% | 4.3% (active) | 47.6% |
| c1n[nH]cc1-c1nc2ccc3cn[nH]c3c2c2c1CCCC2 | 46.4% | 86.8% | 101% | 85.2% | 70.7% | 95.1% | 110% | 102% | 79.9% |
| CC1=C(C)C(=O)C(N2CCSCC2)=CC1=O | 88.7% | 96.9% | 105% | 89.5% | 94.3% | 99.3% | 99.4% | 121% | 99.1% |
| N/C(=N\c1nc2ccc([N+](=O)[O-])cc2s1)NC(=O)Nc1ccccc1Cl | 23.7% | 61.7% | 11.3% | 17.2% | 5.69% (active) | 9.92% (active) | -32% (active) | 49.3% | 51.3% |
| Cc1nc(N)ncc1-c1ccc2ncnc(N3CCc4cc(F)c(Cl)cc43)c2c1 | 73.7% | 28.7% | 76.7% | 13.6% | 68.2% | 56.2% | 39.1% | 81.5% | 72.8% |
| Clc1ccc(CNc2nc(SCCN3CCOCC3)nc3c2cnn3CC(Cl)c2ccc(Br)cc2)cc1 (stereo not drawn) | 62.6% | 83.8% | 25.1% | 48% | 48.5% | 23.4% | 39.6% | 5.78% (active) | 58.6% |
| OC1CCC(Cn2c(C(F)(F)F)cc3c(Cl)ncnc32)CC1 (stereo not drawn) | 64.4% | -13.9% (active) | -43.6% (active) | 78.2% | -81.3% (active) | 94% | 92.7% | 60.2% |  |
| O=C(CSc1nc2sc3c(c2c(=O)n1-c1ccc(Cl)cc1)CCCC3)N/N=C/C=C/c1ccccc1 | -36.1% (active) | 34.8% | -16.9% (active) | 9.97% (active) | 2.3% (active) | -18.3% (active) | -45.2% (active) | -45.4% (active) | -71.3% (active) |
| COC(=O)c1cc(C(=O)CBr)n2c1ccc1c3ccccc3ccc12 | 53.4% | 82.8% | 39.4% | 53.2% | 59.1% | 31.3% | 52.1% | 38.7% | 48.9% |
| O=C1Nc2cc(-c3ccc(NS(=O)(=O)c4ccc(F)c(Cl)c4)cc3)ccc2/C1=C/c1ccc[nH]1 | 37% | 26.4% | -10.6% (active) | 37.2% | 6.92% (active) | 3.71% (active) | 35.6% | 35.4% | 27.2% |
| COc1cc(C2CC(c3ccc(C(F)(F)F)cc3)=Nc3c(N)nc(N)nc3N2)ccc1Oc1nc(Nc2ccc(F)cc2)nc(N(C)C)n1 (stereo not drawn) | 58.6% | 90.8% | 13% | 33.3% | 30% | 45.9% | 39.1% | 39% | 81.2% |
| N#Cc1c(-c2ccc(F)cc2)nc(SCc2ccccc2)nc1N1CCNCC1 | -58.8% (active) | -53.7% (active) | -85.5% (active) | -92.2% (active) | -81.6% (active) | -90.9% (active) | -94% (active) | -66% (active) | -78.8% (active) |
| COc1ccc(CCC2NCCc3c(Br)c4c(c(OC)c32)OCO4)cc1 (stereo not drawn) | 25.5% | 14.6% | 9.1% (active) | 15.6% | 2.33% (active) | 24.2% | 8.08% (active) | -37.5% (active) | 18.1% |
| COc1sc(/C=N/NC(=O)c2[nH]c3ccc(Br)cc3c2-c2ccccc2)cc1Cl | -17.8% (active) | 13.3% | 1.26% (active) | -7.87% (active) | -39% (active) | -20.2% (active) | -49.8% (active) | -60.9% (active) | -27% (active) |
| CN1CCN(C(=O)Oc2cc3c(c4ccccc24)[C@H](CCl)CN3C(=O)c2cc3cc(OCCCN4CCC4)ccc3[nH]2)[C@H]2CSSC[C@H]21 | -14.5% (active) | -13.1% (active) | 0.951% (active) | -18.8% (active) | -54.8% (active) | 4% (active) | -8.82% (active) | -81.5% (active) | -37.8% (active) |
| CCN1C(=O)N(CC)C2NNC(Sc3c(C(=O)O)c4ccccc4n(CC(C)C)c3=O)=NC21 (stereo not drawn) | 51.2% | 56.2% | -1.23% (active) | 80.8% | -32.3% (active) | 20.9% | 26.9% | -21.4% (active) |  |
